FBW7 act – activators of human E3 ligase FBW7; Q969H0; AlphaScreen FBW7–phospho-cyclin E peptide binding, activator screen; normalized activity (activation), % at 26.1 µM; hit rate 0.13% among 650,000; AID 1259310; in the data active = normalized activity above about 1.9%;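 note: purified mutant Fbw7 with reduced substrate affinity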
MITF primary – blocks human microphthalmia-associated transcription factor; O75030; hit rate 0.91% among 650,000; inhibition, % at 2.6 µM; AlphaScreen MITF homodimerization, bead proximity signal; AID 1259374; in the data active = inhibition above about 50%
TEAD-YAP inh – TEAD-YAP interaction inhibition. hit rate 1.4% among 640,000. inhibition, % at 9.12 µM. HEK-TIYL cells, TEAD-Gal4/YAP UAS-luciferase luminescence; in the data active = inhibition above about 32%
GPR151 activ – activators of human GPR151; PathHunter beta-arrestin GPR151 cells, luminescence; hit rate 1% among 650,000; Q8TDV0; activation, % at 11.2 µM; in the data active = activation above about 4.9%
Target sequence (Q8TDV0 whole entry, looked up): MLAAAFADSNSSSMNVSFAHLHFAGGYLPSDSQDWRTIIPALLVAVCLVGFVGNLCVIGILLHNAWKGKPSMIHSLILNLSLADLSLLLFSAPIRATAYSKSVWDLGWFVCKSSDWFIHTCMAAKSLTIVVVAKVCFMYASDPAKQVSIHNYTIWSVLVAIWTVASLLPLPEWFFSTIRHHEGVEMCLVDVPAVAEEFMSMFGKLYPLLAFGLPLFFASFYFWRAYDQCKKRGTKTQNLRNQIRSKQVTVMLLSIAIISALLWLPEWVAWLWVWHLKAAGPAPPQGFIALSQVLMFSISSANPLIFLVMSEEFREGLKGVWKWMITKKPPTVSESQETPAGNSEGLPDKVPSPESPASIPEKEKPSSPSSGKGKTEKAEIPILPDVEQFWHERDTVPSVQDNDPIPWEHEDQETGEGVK
A number is an active result; . = inactive; / = no result given; ! = not confirmed by another sample. Shown are actives, neighbours in structure and some others; about 3.5% of the full set was active somewhere.

SMILES	FBW7 act	MITF primary	TEAD-YAP inh	GPR151 activ
COc1cccc(OC)c1C(=O)NCc1ccc(Cl)cc1	.	.	.	.
COc1ccc(NC(=O)c2sc(=S)n(-c3ccccc3)c2N)c(OC)c1	.	.	.	.
COc1ccc(-c2nc(NCCCN3CCCC3=O)c3ncn(C(C)C)c3n2)cn1	.	.	.	.
CC1=NN(c2nc3ccccc3s2)C(=O)/C1=C\N(C)C	.	.	68	.
Cc1ccc(-n2nnnc2-c2nc3ccccc3s2)cc1	.	.	.	.
CC(C)C(=O)Nc1ccc(NC(=O)c2ccco2)nc1	.	.	73.9	.
CCOc1ccccc1-n1c(=S)sc2c(=O)n(-c3ccccc3F)c(SCc3cccnc3)nc21	.	.	.	.
COc1ccccc1N1CCN(C2CCCN(C(=O)NCc3ccccc3)C2)CC1 (configuration not stated)	.	.	.	.
COc1ccc(OC)c(NC2=C(Cl)C(=O)c3ccccc3C2=O)c1	.	62	.	.
N#CC1=C(N)Oc2ccc3ccc(O)cc3c2C1c1cccnc1 (configuration not stated)	.	.	.	.
COc1cc(C2C3=C(COC3=O)Nc3ccc4ccccc4c32)ccc1O (configuration not stated)	.	.	56	.
CCOC(=O)c1c(-c2cnn(C)c2)ccc2cnc(Nc3ccc(-n4cnc(N5CCOCC5)n4)cc3)nc12	.	.	98	.
CCOc1ccc(N2CSC3=C(C#N)C(c4ccco4)CC(=O)N3C2)cc1 (configuration not stated)	.	69	.	.
COC(=O)c1ccc(NC(=O)CN2CCN(C(=O)c3ccco3)CC2)cc1	.	.	.	.
Cc1ccc(NC(=O)c2nc[nH]c2C(=O)Nc2ccc(C)cc2)cc1	.	.	.	.
CC(=O)C1=C(c2ccc(C3CCCCC3)cc2)N(C(C)=O)n2cnnc2S1	.	.	74	.
COc1ccc(CC(=O)NCc2ccsc2)cc1	.	.	34.7	.
COc1cccc2sc(=NC(=O)c3ccc4ncsc4c3)n(C)c12	.	.	.	.
NC(=O)c1ccc(NC(=O)/C=C\C(=O)O)cc1Cl	.	.	.	.
COc1ccc2[nH]c(=O)c(CN(CC3CCCO3)S(=O)(=O)c3ccccc3F)cc2c1 (configuration not stated)	.	.	33.8	.
N/C(=N\OC(=O)c1sc2ccccc2c1Cl)c1ncon1	.	.	40.0	.
CC1=C/C(=C\c2c(O)[nH]c(=O)[nH]c2=O)C(C)=N1	.	.	.	.
CCOC(=O)CS(=O)(=O)c1ccc(C(=O)N2CCN(c3cccc(C)c3C)CC2)cc1[N+](=O)[O-]	.	.	34	.
CCn1c(CSCc2ccc(F)cc2)nnc1SCC(=O)Nc1nc(C)cs1	.	.	.	.
COC(=O)COc1ccc(NS(=O)(=O)c2ccc(NC(C)=O)cc2)cc1	.	.	.	.
SMILES	FBW7 act	MITF primary	TEAD-YAP inh	GPR151 activ
N#CC1=C(N)Oc2ccc3ccccc3c2C1c1cccnc1 (configuration not stated)	.	.	57	.
NC(=O)c1ccc(-c2nc(NCCN3CCOCC3)c3ncn(-c4ccccc4)c3n2)cc1	.	.	60.7	.
CCc1ccc(S(=O)(=O)Nc2cccc(N3CCCS3(=O)=O)c2)cc1	.	.	32.6	.
N#Cc1ccc(-c2ccc(OC(=O)c3cccnc3)cc2)cc1	.	.	.	.
CCN1CCc2c(sc(NC(=S)NC(=O)/C=C/c3ccccc3)c2C(N)=O)C1	.	.	.	.
COc1ccc(N(C)S(=O)(=O)c2ccc3c(c2)oc(=O)n3C)cc1	.	.	.	.
O=C1OCC2=C1C(c1ccc(F)cc1)c1cc3c(cc1N2)OCCO3 (configuration not stated)	.	.	53	.
NC(C(=O)N1CCC(Nc2ccc3[nH]ncc3c2)C1)c1ccc(F)cc1 (configuration not stated)	.	.	.	.
Cc1cccc(-n2ncc3c(N4CCN(c5ccc(Cl)c(Cl)c5)CC4)ncnc32)c1	.	.	.	.
CCC(C)C(=O)Nc1nc2c(s1)C(=O)CC(C(=O)N(C)C(C)C)C2 (configuration not stated)	.	.	.	.
C=CCC1S/C(=N\N=C\c2cccc([N+](=O)[O-])c2)NC1=O (configuration not stated)	2.3	.	.	.
COc1ccc(/C=N/NC(=O)c2cc(-c3ccc(OC)cc3)n[nH]2)cc1	.	.	32.8	.
NS(=O)(=O)c1ccc(CNC(=O)COc2ccccc2)cc1	.	.	.	.
O=C1CSC(c2cccc([N+](=O)[O-])c2)N1c1cccc(Cl)c1 (configuration not stated)	.	.	.	.
Cc1nc(SCC(=O)Nc2cc(C(N)=O)cc(C(N)=O)c2)c2c(C)c(C)sc2n1	15.6	.	.	.
CN(C)Cc1ccc2c(sc3nc4n(c(=O)c32)CCCCC4)c1O	.	.	53	.
CCCCC[C@H](O)/C=C/[C@H]1C(=O)C[C@H](O)[C@@H]1C/C=C\CCCC(=O)NC(CO)CO	/	.	/	.
CCCCC(=O)NC(c1cccs1)c1ccc2cccnc2c1O (configuration not stated)	.	.	88	.
Cc1ccc(NC(=O)c2ccc(Cl)cc2Cl)nc1	.	.	35.3	.
COc1cc(C(=O)Nc2ccc3c4c(cccc24)CC3)cc(OC)c1OC	.	.	53	.
NC(=O)c1c(NC(=O)CCl)sc2c1CCC2	.	.	61	.
CC(=O)NC1(c2ccccc2)CCN(C(=O)C2CC2)CC1	.	.	.	.
Cc1cccc(NC(=O)c2cc(Cl)ccc2[N+](=O)[O-])c1	.	.	45	.
COc1ccc(-c2nc3ncnc(NCc4cccc(C(F)(F)F)c4)c3[nH]2)cn1	.	.	54	.
CCN(CC)C(=O)Cn1nc(C)n2c(cc3occc32)c1=O	.	.	.	.
SMILES	FBW7 act	MITF primary	TEAD-YAP inh	GPR151 activ
COc1ccc(-c2nc(C(N)=O)c3[nH]c(=O)n(-c4cccc(Cl)c4)c3n2)cc1O	.	.	62.6	.
CC(=O)NC(c1ccccc1)c1cc(Cl)c2cccnc2c1O (configuration not stated)	.	63	76	.
COc1cc([N+](=O)[O-])ccc1-c1ccc(/C=N/n2cnnc2)o1	.	.	.	.
COc1cccc(C2CC(c3cccs3)=NN2C(=O)CSc2nnc(CNC(=O)c3cccc(F)c3)n2C)c1OC (configuration not stated)	.	.	.	.
O=C(c1ccc2cncc(-c3ccccc3)c2n1)N1CCOCC1	.	.	36	.
O=C(c1ccc2c(=O)n(CC3CCCO3)c(=S)[nH]c2c1)N1CCc2ccccc21 (configuration not stated)	.	.	.	.
CC(C)C1CCC(Nc2ncc(-c3cccc(C(=O)NCCN(C)C)c3)n3ccnc23)CC1 (configuration not stated)	.	.	39	.
O=C(NCCc1nnc2n1CCN(Cc1cccc3ccccc13)CC2)C1CCCO1 (configuration not stated)	.	.	.	.
CCN1CCN(c2nc3ccc(OC(=O)COc4ccccc4)cc3s2)CC1	.	.	.	.
Cc1ccc(C)c(OCC(=O)Nc2nc(-c3ccc(Br)cc3)cs2)c1C	.	.	.	.

Compound activity as filed in PubChem BioAssay.
